Measurements as given in PubChem BioAssay.
Calls of active or inactive are those of the source. The rule behind the calls is not given here.

What follows are compounds tested against Pantothenate synthetase (Mycobacterium tuberculosis (strain ATCC 25618 / H37Rv)) (UniProt P9WIL5) (assay: Recombinant Mtb pantothenate synthetase (PanC) inhibitors, coupled enzyme, confirmatory (AID 375;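 note: 0% = full reaction with vehicle and 100% = no enzyme background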)). Conditions: coupled enzyme assay; at 10 µM, hits give high values.
Pantothenate synthetase (Mycobacterium tuberculosis (strain ATCC 25618 / H37Rv)), sequence (P9WIL5 whole entry, looked up): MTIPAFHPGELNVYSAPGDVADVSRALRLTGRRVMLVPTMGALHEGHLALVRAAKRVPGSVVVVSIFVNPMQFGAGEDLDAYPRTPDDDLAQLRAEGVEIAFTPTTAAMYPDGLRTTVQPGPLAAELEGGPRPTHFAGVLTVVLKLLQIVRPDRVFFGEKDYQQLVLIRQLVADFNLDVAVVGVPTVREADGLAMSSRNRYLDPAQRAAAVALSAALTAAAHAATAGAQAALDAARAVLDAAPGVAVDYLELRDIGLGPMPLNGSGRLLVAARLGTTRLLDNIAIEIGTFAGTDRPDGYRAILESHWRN

Row | SMILES | inhibition
1 | COCCCNC(=O)CSc1ccc(Cl)cc1 | 0% (inactive)
2 | O=c1oc2ccccc2c2c1ncn2-c1ccccc1 | 0% (inactive)
3 | Cc1ccc(CN2CCN(C(=O)C3CCC3)CC2)cc1 | 3% (inactive)
4 | COc1ccc(S(=O)(=O)NCCSCc2ccco2)cc1Cl | 0% (inactive)
5 | O=C(CSc1nc2cc(Cl)ccc2s1)N1CCN(C(=O)c2ccco2)CC1 | 9% (inactive)
6 | Cc1cccc(-c2nnc(SCC#N)n2-c2cccc(Cl)c2)c1 | 0% (inactive)
7 | CCCc1cc(C(N)=O)c(NC(=O)c2ccco2)s1 | 0% (inactive)
8 | Cn1cc(CN2CCc3ccccc3C2)c2ccccc21 | 9% (inactive)
9 | CC(=O)N(C)C1(c2nnnn2CCOC(=O)Nc2ccc(Cl)cc2)CCCCC1 | 0% (inactive)
10 | Brc1c(NC2=NCCN2)ccc2nccnc12 | 0% (inactive)
11 | CC(=O)Oc1ccc(CCC(C)OC(C)=O)cc1 (stereo not given) | 8% (inactive)
12 | CCOC(=O)CC(NS(=O)(=O)c1ccc(NC(C)=O)cc1)c1ccc(OCC)cc1 (stereo not given) | 5% (inactive)
13 | CCn1nc(NC(=O)c2cccnc2)c2cc3ccccc3nc21 | 0% (inactive)
14 | Fc1cccc(NCc2cn3ccccc3n2)c1 | 0% (inactive)
15 | Cc1ccc(C(=O)CSc2n[nH]c(-c3ccco3)n2)cc1C | 1% (inactive)
16 | CC1c2nc3ccccc3n2C(CC(=O)NCc2ccccn2)C(=O)N1Cc1ccccc1 (stereo not given) | 0% (inactive)
17 | CC(=O)OCC1=C(C(=O)O)N2C(=O)[C@@H](NC(=O)Cc3cccs3)[C@H]2SC1 | 0% (inactive)
18 | O=C(CSc1nnc2ccccn12)c1ccccc1 | 0% (inactive)
19 | CN1CCC(=C2c3ccccc3C=Cc3ccccc32)CC1 | 0% (inactive)
20 | Cc1cc(C)n(-c2nc3nonc3nc2-n2nc(C)cc2C)n1 | 0% (inactive)

Row | SMILES | inhibition
21 | O=C(OCC(=O)N1CCCCCC1)c1cccs1 | 0% (inactive)
22 | O=C(c1cc2ccccc2oc1=O)N1CCN(c2ccc(N3CCOCC3)nn2)CC1 | 0% (inactive)
23 | COc1ccccc1N1CCN(C(=O)c2cc(-c3ccc(Cl)c(Cl)c3)on2)CC1 | 0% (inactive)
24 | Cc1cc(C)n(CC2CC(=O)N(c3ccc(Cl)c(Cl)c3)C2=O)n1 (stereo not given) | 0% (inactive)
25 | CCOC(=O)c1cc2sccc2n1CC(=O)Nc1ccc(OC)cc1OC | 0% (inactive)
26 | CN(Cc1ccccc1)C(=O)CNC(=O)Cn1cnc2ccccc2c1=O | 0% (inactive)
27 | O=C(Nc1ccc2c(c1)nc1n2CCN(Cc2ccccc2)C1)c1cccs1 | 0% (inactive)
28 | COc1cccc(C(=O)Nc2cccc(C(=O)N3CCOCC3)c2)c1 | 2% (inactive)
29 | CCn1cc(C(=O)O)c(=O)c2cc(F)c(N3CCN(C(=O)Nc4ccccc4)CC3)cc21 | 1% (inactive)
30 | CC1(C)Cc2c(c(=S)nc(-c3ccccc3)n2CCO)CO1 | 9% (inactive)
31 | CCCSc1nc2c(cnn2-c2ccc(C)cc2)c(=O)[nH]1 | 0% (inactive)
32 | Cc1cc(=O)n2nc(N3CCCC(C(=O)N4CCN(C)CC4)C3)sc2n1 (stereo not given) | 1% (inactive)
33 | CNC(=O)OC(C)CNS(=O)(=O)c1ccc(C)cc1 (stereo not given) | 0% (inactive)
34 | Cc1ccc(-n2nc3cc(Cl)c(NC(=O)c4ccco4)cc3n2)cc1 | 3% (inactive)
35 | Cc1cccc(NC(=O)c2cc(NC(=O)c3ccco3)ccc2N2CCCCC2)c1 | 2% (inactive)
36 | CCOC(=O)c1c(NC(=O)c2nn(CC)cc2Br)c(C#N)cn1-c1ccccc1 | 0% (inactive)
37 | Cc1ccc(CNC(=O)C2CC(=O)OC23CCCC3)c(C)c1 (stereo not given) | 0% (inactive)
38 | CN(C)CCNc1oc(-c2ccccc2F)nc1C#N | 1% (inactive)
39 | O=C(NCc1cccnc1)c1cn(CCc2ccccc2)nn1 | 0% (inactive)
40 | CCS(=O)(=O)Nc1ccc(C(=O)CC2(O)C(=O)Nc3ccccc32)cc1 (stereo not given) | 14% (inactive)
